Source: PubChem BioAssay (several laboratories)
This is a sample that favours compounds with a hit; in the whole collection about 2% have one here.
EP2 antag: human EP2 receptor antagonists, primary screen, TR-FRET cAMP, C6 glioma cells | C6 glioma cells expressing human EP2; cells stimulated with saturating PGE2 | inhibition, % at 25 µM | actives 0.52% (n = 260,000);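 active = percent inhibition above 40 after rounding to a whole number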;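 also: rat C6 glioma host cells with rolipram phosphodiesterase inhibitor present; the protocol text gives 20 µM as final concentration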
S1P3 antag: S1P3 receptor antagonists, primary screen, cell-based; actives 0.27% (n = 170,000); AID 485, 2006; CHO S1P3 NFAT-BLA reporter, FRET fluorescence, antagonist mode; inhibition, % at 4.98 µM;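 active = inhibition above the plate cutoff, the mean inhibition of test wells on that plate plus 3 SD, cut at about 28% in these data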;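 also: cells challenged with S1P at its EC80 of 0.8 µM; blue over green emission ratio from cleaved BLA substrate after 4 h stimulation; 0% = S1P-stimulated wells and 100% = unstimulated DMSO-only wells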
S1P4 antagonist: S1P4 receptor antagonists, primary screen, cell-based | Sphingosine 1-phosphate receptor 4 (Homo sapiens), O95977 | S1P4-expressing cells, antagonist mode, reporter read-out | inhibition, % at 4.98 µM | actives 0.26% (n = 220,000) | AID 1510, 2009; in the data active = inhibition above about 29%;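 also: 0% = wells stimulated with agonist and 100% = vehicle wells without agonist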
Target sequence (O95977 whole entry, looked up): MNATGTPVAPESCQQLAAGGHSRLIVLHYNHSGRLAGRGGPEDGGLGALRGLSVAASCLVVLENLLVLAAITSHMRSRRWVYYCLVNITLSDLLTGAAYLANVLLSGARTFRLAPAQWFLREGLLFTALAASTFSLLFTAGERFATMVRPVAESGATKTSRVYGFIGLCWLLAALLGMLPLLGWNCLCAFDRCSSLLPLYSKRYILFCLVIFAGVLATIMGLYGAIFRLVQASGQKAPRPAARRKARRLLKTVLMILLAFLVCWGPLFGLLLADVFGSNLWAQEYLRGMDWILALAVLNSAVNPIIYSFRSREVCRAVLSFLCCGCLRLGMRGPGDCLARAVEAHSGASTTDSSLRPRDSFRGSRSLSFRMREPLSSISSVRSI
EP2 modulator: EP2 receptor modulators, cAMP readout, primary screen, cell-based, HTRF cAMP, PGE2 stimulation | AID 940, 2007 | induction, % at 25 µM | EP2-expressing cells, cAMP HTRF FRET, PGE2 co-stimulation | Prostaglandin E2 receptor EP2 subtype (Homo sapiens), P43116 | actives 0.83% (n = 260,000);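 active = compounds whose cAMP rise, as percent of the full-agonist control response, exceeds 60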;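 also: rat C6 glioma line stably carrying human EP2 under a CMV promoter; the protocol text gives 20 µM as final concentration; 100% = response of wells given 1 µM PGE2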
S1P4 ag: S1P4 receptor agonists, primary screen, cell-based; S1P4-expressing cell line, agonist reporter assay; Sphingosine 1-phosphate receptor 4 (Homo sapiens), O95977; actives 0.35% (n = 220,000); activation, % at 4.98 µM; AID 1509, 2009; in the data active = activation above about 11%;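 also: 0% = DMSO vehicle and 100% = reference agonist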
EP2 confirm: cAMP induction in EP2, EP4, beta2-AR and parental cells, confirmation, counter-screen for EP2 modulator project, cell-based, five parallel assays, C6 glioma, HEK293 | shares compounds with EP2 modulator | cAMP HTRF induction; plus low (about EC15) PGE2 agonist | calls only at 20 µM (by protocol) | actives 47% (n = 1,300);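 active = cAMP induction above 50% in the main assay while under 30% in all four parallel counter assays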;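 also: rat C6 glioma cells stably expressing human EP2 receptor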
Numbers without * were called inactive; i = inactive; . = not tested or not shown; + = active, no number; ! = not active in a repeat.

SMILES	EP2 antag	S1P3 antag	S1P4 antagonist	EP2 modulator	S1P4 ag	EP2 confirm
COc1ccc(-c2nc(-c3ccccn3)ncc2S(C)(=O)=O)cc1	7	-2	10	0	1	.
CCOC(=O)c1ccccc1NC(=O)CSc1ncc(C(=O)OCC)c(N)n1	3	-9	-8	65*!	1	i
Cc1onc(-c2c(F)cccc2Cl)c1C(=O)OCn1nnc2ccccc2c1=O	7	-47	-26	77*	-4	i
CSc1nnc(-c2ccc(F)cc2)o1	20	-24	-9	72*	1	i
O=C(Cc1ccc(-n2cnnn2)cc1)N1C2CCC1CC(c1ccc(F)cc1)C2 (centres undefined)	.	.	.	-36	.	.
CCOC(=O)CSc1nc(-c2ccccc2)nc2ccccc12	5	.	-4	70*	1	+
O=C(COC(=O)c1ccccc1Nc1ccccc1)c1ccccc1	6	.	-3	23	-1	.
O=C(O)CCN1C(=O)/C(=C/c2cn(-c3ccccc3)nc2-c2cccs2)SC1=S	4	-7	-4	71*	1	+
C[C@@H](NC(=O)c1nc[nH]c1C(=O)N[C@@H](Cc1ccccc1)C(=O)OC(C)(C)C)c1ccccc1	5	-20	7	29	0	.
COc1cc(/C=C2\SC(=S)N(Nc3ncc(C(F)(F)F)cc3Cl)C2=O)ccc1O	7	.	13	66*	0	i
CC(C)C(=O)NNC(=O)CSc1nnc(CNc2nc(-c3ccccc3)cs2)n1C	5	.	.	-6	.	.
CCCNC(=O)c1cc(-c2ccccc2)on1	15	.	.	-75	.	.
COC(=O)[C@]1(C)CCC[C@]2(C)c3ccc(C(C)C)cc3C(=O)CC12 (some centres undefined)	11	.	.	43	.	.
COCCn1nnnc1C(c1ccc(OC)cc1)N1CCN(c2ncccn2)CC1 (centres undefined)	11	.	.	6	.	.
COc1ccc(OC)c(/C=C/C(=O)N2CCCc3ccccc32)c1	5	3	-7	79*	0	+
CNc1oc(-c2ccc(Cl)cc2)nc1P(=O)(c1ccccc1)c1ccccc1	5	.	4	68*	1	+
O=C(CSc1ccc(F)cc1)NC(=O)NCc1ccccc1	10	7	-19	6	-1	.
CCN1c2ncccc2C(=O)NC12CCN(C(=O)Cn1ncc3ccccc3c1=O)CC2	.	.	.	1	.	.
CCC(=O)N(CC)c1nc(-c2cc(OC)ccc2OC)cs1	7	.	-13	78*	-2	+
CCC(=O)Oc1ccc2c(c1)nc(C)n2CC	12	.	.	-27	.	.
CCCCn1c(C)cc(C)c(S(=O)(=O)c2ccccc2C)c1=O	11	.	-3	78*	2	+
CCn1c(N)nc2c1c(=O)n(C)c(=O)n2C	9	24	-2	29	-2	.
COc1ccc(OC)c(-c2csc(N(C)C(=O)C3CCCCC3)n2)c1	25	.	.	-14	.	.
O=S(=O)(O)c1cc(N=Nc2cccc3ccccc23)c(O)c2ncccc12	38	.	.	-3	.	.
Cc1ccc(C)c(S(=O)(=O)Nc2ccc(O)c(Sc3ncn[nH]3)c2)c1	5	-13	4	-10	1	.
SMILES	EP2 antag	S1P3 antag	S1P4 antagonist	EP2 modulator	S1P4 ag	EP2 confirm
COC(=O)c1ccc(-c2ccco2)n1Cc1ccccc1Cl	6	.	5	71*	1	+
COc1ccc(CCNC(=O)CSc2ccc3ccccc3c2)cc1OC	6	-5	-12	-11	-1	.
Cc1cc(SCC(=O)O)nc2ccccc12	5	-10	-3	-11	2	.
COC(=O)c1cc2occc2n1Cc1cccc(C)c1	3	6	-8	76*	1	+
CCCc1nc(SC2CCCC2)c2c(=O)n(C)c(=O)n(C)c2n1	7	-13	.	79*	.	+
O=c1c(O)c(-c2ccccc2)oc2ccc3occc3c12	9	.	.	74*	.	+
CCOc1cccc(CNc2ccc(O)cc2)c1OCc1ccccc1Cl	11	.	-21	84*	2	+
CCOc1ccc(S(=O)(=O)Nc2ccc(O)c(Sc3ncn[nH]3)c2)cc1	.	.	0	15	-1	.
Cc1ccccc1C(=N)c1ccccc1Cc1cccc2ccccc12	37	.	.	72*	.	+
CN(C)CCCN(Cc1ccc(-n2cccn2)cc1)Cc1ccccn1	5	.	.	4	.	.
COc1ccc(-c2ocnc2C(=O)N2CCN(C3CCCCC3)CC2)cc1	10	.	.	-92	.	.
Cc1ccc(C(=O)Nc2ccccc2N2CCCCC2)cc1[N+](=O)[O-]	1	-6	2	66*	1	+
CCOC(=O)c1c(-c2cccs2)csc1NC(=O)CN1CCOCC1	11	-7	-26	69*	0	i
COC(=O)c1nc(NC(=O)C(C)(C)C)n[nH]1	16	.	7	66*	-2	i
COCCn1c(SCC(=O)Nc2cc(OC)ccc2OC)nc2ccccc2c1=O	5	.	.	25	.	.
Cc1cc(NC(=O)CSc2nnc3c(C)cc4cc5c(cc4n23)OCO5)no1	.	-16	.	.	.	.
N#Cc1c(-c2cccs2)nc(SCc2ccc(Cl)cc2)[nH]c1=O	19	-35	2	75*	3	i
Cc1ccc(C(C)C)c(OCCn2c(=O)oc3ccccc32)c1	12	31	4	61*	-1	i
Cc1cccn2c(=O)c(C=NCc3ccco3)c(Nc3ccc(SC(F)F)cc3)nc12	4	.	4	23	-2	.
O=C(N/N=C/c1ccc(-c2cccc([N+](=O)[O-])c2)o1)[C@H]1C[C@@H]1c1ccccc1	6	13	0	5	-2	.
Cc1cc(SCCC(=O)O)nc2c(C)cccc12	12	.	-10	82*	0	i
Cc1cc2cc(C)c(SCC(=O)Nc3ccccc3C)nc2cc1C	13	.	.	-11	.	.
COc1ccccc1C(=O)NC(=S)Nc1cc(C(=O)O)ccc1C	12	-27	-3	72*	0	+
CO/N=C/c1ccc(Oc2ccc(C)cc2)nc1	20	.	5	31	-1	.
O=C(c1ccc(Cl)cc1)c1oc2ccccc2c1CS(=O)(=O)c1ccccc1	3	.	0	80*	-1	+
CC1=NOC(=O)/C1=C\c1ccc(-c2ccc(Br)cc2C(=O)O)o1	6	-3	5	7	0	.
CN(C)/C=C/C(=O)C(F)(F)F	5	-9	2	27	2	.
